Data published in PubChem BioAssay.
Calls of active or inactive are those of the source. Unless noted, the rule behind the calls is not given here.

Columns and labels:
[1] = resazurin metabolic signal in HepG2 cells – cell-based, resazurin fluorescence, 24 h, PK04 Diversity Set, profiling panel (AID 1172); conditions: HepG2 viability, higher = more signal
[2] = budding yeast growth changes without added modifier – OD600, strain BY4716, 24 h, basal condition, primary screen (AID 1173); conditions: S. cerevisiae BY4716 growth, OD600, 24 h; higher = more signal, called active from +8 up or from −8 down
[3] = viability profiling in MM1S myeloma cells – cell-based, resazurin fluorescence, basal, 24 h, PK04 Diversity Set, profiling panel (AID 1174); conditions: higher = more signal, called active from +8 up or from −8 down;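 note: MM1S multiple myeloma cell line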
[4] = biological target: Dihydroorotate dehydrogenase (quinone), mitochondrial (Plasmodium falciparum (isolate 3D7)) (UniProt Q08210); assay: inhibition of P. falciparum DHODH – biochemical, C-terminal His tag, absorbance 600 nm, primary screen (AID 1175); conditions: PfDHODH enzyme, DCIP absorbance 600 nm; higher = more signal, called active from +8 up or from −8 down;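 note: recombinant parasite enzyme with a five histidine tag at its C terminus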
Dihydroorotate dehydrogenase (quinone), mitochondrial (Plasmodium falciparum (isolate 3D7)), sequence (Q08210 whole entry, looked up): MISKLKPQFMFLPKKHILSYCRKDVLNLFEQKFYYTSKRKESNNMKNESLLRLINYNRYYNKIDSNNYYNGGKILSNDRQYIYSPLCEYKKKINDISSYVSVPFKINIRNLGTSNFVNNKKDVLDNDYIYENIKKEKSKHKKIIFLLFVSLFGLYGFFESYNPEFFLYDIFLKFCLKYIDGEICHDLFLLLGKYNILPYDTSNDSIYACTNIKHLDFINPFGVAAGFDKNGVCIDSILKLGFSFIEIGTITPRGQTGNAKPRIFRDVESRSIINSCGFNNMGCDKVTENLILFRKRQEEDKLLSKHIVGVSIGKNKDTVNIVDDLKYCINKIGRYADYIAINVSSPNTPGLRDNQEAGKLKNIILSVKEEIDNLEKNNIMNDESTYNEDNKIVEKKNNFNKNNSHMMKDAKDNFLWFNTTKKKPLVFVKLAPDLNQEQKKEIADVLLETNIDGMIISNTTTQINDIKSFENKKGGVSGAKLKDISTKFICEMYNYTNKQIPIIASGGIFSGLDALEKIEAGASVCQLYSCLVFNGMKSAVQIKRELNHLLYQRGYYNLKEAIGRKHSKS

[5] = inhibition of PAO1 biofilm formation – strain PAO1, LB-PBS medium, absorbance 600 nm, primary screen (AID 1176); conditions: P. aeruginosa PAO1 growth/biofilm, A600, 12 h; higher = more signal
[6] = growth modulation of vineyard yeast isolate – strain RM11-1a, OD600, basal, 24 h, primary screen (AID 1177);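 note: cultures grown under basal conditions with no added stressor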; conditions: S. cerevisiae RM11-1a growth, OD600, 24 h; higher = more signal, called active from +8 up or from −8 down
[7] = growth of efflux-deficient E. coli DRC39 – strain DRC39, OD650, 24 h, E. coli filamentation inducers, primary screen (AID 1178);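 note: growth measured as culture turbidity by optical density at 650 nm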; conditions: E. coli DRC39 acrAB, higher = more signal, called active from +8 up or from −8 down
[8] = growth of efflux-deficient E. coli DRC39 – strain DRC39, OD650, 48 h, E. coli filamentation inducers, primary screen (AID 1179);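 note: screen aims at cell division blockers that make cells filament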; conditions: E. coli DRC39 delta-acrAB growth, higher = more signal, called active from +8 up or from −8 down
[9] = viability profiling in RPMI8226 myeloma cells – cell-based, resazurin fluorescence, basal, 24 h, PK04 Diversity Set, profiling panel (AID 1180); conditions: higher = more signal;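 note: RPMI8826 multiple myeloma cell line at 5000 cells per well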
[10] = biological target: E3 ubiquitin-protein ligase XIAP (Homo sapiens) (UniProt P98170); assay: small molecules binding XIAP protein – biophysical, small-molecule microarray, fluorescence 635 nm, primary screen (AID 1181); conditions: higher = more signal;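 note: score merges 667 nm emission and signal to noise over triplicate slides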
E3 ubiquitin-protein ligase XIAP (Homo sapiens), sequence (P98170 whole entry, looked up, the tested form may be a part): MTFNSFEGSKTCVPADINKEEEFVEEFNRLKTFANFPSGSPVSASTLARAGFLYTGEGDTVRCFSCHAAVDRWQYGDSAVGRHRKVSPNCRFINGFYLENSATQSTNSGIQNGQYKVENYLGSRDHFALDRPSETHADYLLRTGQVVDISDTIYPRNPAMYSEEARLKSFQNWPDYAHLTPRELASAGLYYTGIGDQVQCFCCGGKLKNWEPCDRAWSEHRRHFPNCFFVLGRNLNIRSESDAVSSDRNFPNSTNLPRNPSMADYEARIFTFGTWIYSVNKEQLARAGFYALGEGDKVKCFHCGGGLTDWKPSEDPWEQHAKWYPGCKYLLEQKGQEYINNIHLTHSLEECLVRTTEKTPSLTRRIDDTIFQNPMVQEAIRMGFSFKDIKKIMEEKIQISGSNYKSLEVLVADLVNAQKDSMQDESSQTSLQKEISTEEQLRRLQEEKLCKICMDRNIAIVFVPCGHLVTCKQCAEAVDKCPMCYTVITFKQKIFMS

[11] = system: XIP peptide (Xip251-270) binding; assay: XIP fragment 251-270 binding compounds – biochemical, small-molecule microarray, fluorescence 635/667 nm, 0.1 µg/mL protein, primary screen (AID 1182); conditions: fluorescent protein binding, 635 nm, higher = more signal, called active from +8 up or from −8 down
XIP peptide (Xip251-270) = assay: compounds binding XIP fragment 251-270 – biochemical, small-molecule microarray, fluorescence 635/667 nm, 0.5 µg/mL protein, primary screen (AID 1183); conditions: fluorescence 635 nm, higher = more signal
[12] = blood-stage malaria parasite viability loss – strain 3D7, DAPI fluorescence, 100 nL, primary screen (AID 1184);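 note: parasites grown inside human red blood cells in medium with human serum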; conditions: P. falciparum 3D7 growth, 3 d, higher = more signal
[13] = biological target: Homeobox protein Hox-A13 (Mus musculus) (UniProt Q62424); assay: disruptors of Hoxa13 oligonucleotide interaction – biochemical, fluorescence polarization, labeled oligonucleotide, primary screen (AID 1185); conditions: Hoxa13:DNA binding, 15 min, higher = more signal, called active from +8 up or from −8 down
Homeobox protein Hox-A13 (Mus musculus), sequence (Q62424 whole entry, looked up): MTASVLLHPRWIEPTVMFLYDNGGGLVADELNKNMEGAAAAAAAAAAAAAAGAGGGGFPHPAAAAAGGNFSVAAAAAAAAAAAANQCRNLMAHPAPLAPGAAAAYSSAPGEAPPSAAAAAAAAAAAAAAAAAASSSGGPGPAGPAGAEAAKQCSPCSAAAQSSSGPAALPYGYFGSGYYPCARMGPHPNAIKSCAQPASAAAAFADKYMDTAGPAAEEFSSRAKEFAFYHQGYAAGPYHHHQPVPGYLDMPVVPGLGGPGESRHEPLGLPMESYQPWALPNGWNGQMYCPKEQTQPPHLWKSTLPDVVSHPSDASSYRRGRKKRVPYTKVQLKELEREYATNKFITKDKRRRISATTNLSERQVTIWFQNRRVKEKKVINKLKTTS

[14] = blockers of DNA damage checkpoint Chk1 activation – imaging, HeLa, hydroxyurea, phospho-Chk1 antibody, percent positive cells, primary screen (AID 1186); conditions: hydroxyurea-induced phospho-Chk1 immunofluorescence imaging, higher = more signal
[15] = blockers of DNA damage checkpoint Chk1 activation – imaging, HeLa, hydroxyurea, phospho-Chk1 nuclear intensity, primary screen (AID 1187); conditions: hydroxyurea-induced phospho-Chk1 immunofluorescence imaging, higher = more signal

Row | Compound | z-score [1] | z-score [2] | z-score [3] | composite z-score [4] | z-score [5] | z-score [6] | z-score [7] | z-score [8] | z-score [9] | composite z-score [10] | composite z-score [11] | composite z-score (XIP peptide (Xip251-270)) | z-score [12] | z-score [13] | z-score [14] | z-score [15]
1 | COCCOC(=O)N1C(=O)[C@@]2(c3ccccc31)[C@H](C(=O)N1CCN(c3ncccn3)CC1)[C@H]1C(=O)O[C@H](c3ccccc3)[C@H](c3ccccc3)N1[C@@H]2c1ccc(O)cc1 | -0.0067 | 0.056 (inactive) | 0.439 (inactive) | -0.437 (inactive) | 1.81 (inactive) | 0.953 (inactive) | -0.612 (inactive) | 0.075 (inactive) | 0.434 | -0.222 | 0.43 (inactive) | 0.854 | -1.55 | -0.883 (inactive) | 0.172 (inactive) | 0.371 (inactive)
2 | CC(=O)c1ccc(C(O)C2C=CC3C(=O)N(c4ccccc4)C(=O)C3N2Nc2ccc(C#N)cc2)cc1 (centres undefined) | -1.04 | -2.04 (inactive) | -0.848 (inactive) | -0.946 (inactive) | 0.695 (inactive) | -0.826 (inactive) | -0.821 (inactive) | -0.433 (inactive) | -1.84 | -0.396 | -0.305 (inactive) | 0.441 | 0.981 | -4.75 (inactive) | 0.293 (inactive) | -0.211 (inactive)
3 | OCC1CC(c2ccccc2)=NO1 (centres undefined) | -0.107 | -1.09 (inactive) | -0.85 (inactive) | -0.17 (inactive) | -0.201 (inactive) | 0.309 (inactive) | -0.075 (inactive) | 0.194 (inactive) | 0.886 | -0.158 | -0.336 (inactive) | -0.118 | 0.308 | 0.0368 (inactive) | -0.582 (inactive) | -0.0558 (inactive)
4 | CCOC(=O)C[C@H]1[C@H](OC(=O)c2ccccc2-c2ccccc2)[C@@H](NC(=O)C2CCCCC2)c2cc(OCCCO)ccc2N1C(=O)Cc1ccc(OC)cc1 | -0.18 | 0.0422 (inactive) | -0.257 (inactive) | 0.0563 (inactive) | 0.0238 (inactive) | -0.508 (inactive) | -0.506 (inactive) | -0.657 (inactive) | -0.466 | -0.159 | 0.0141 (inactive) | 0.333 | 0.273 | -3.62 (inactive) | -0.0021 (inactive) | 0.223 (inactive)
5 | C=C(/C(=C/C[C@@H](OC(C)=O)c1cccc(OCCO)c1)c1cc(C(=O)OC)ccc1OC)C(C)C | 1.47 | -0.0321 (inactive) | 0.172 (inactive) | -1.4 (inactive) | -0.153 (inactive) | 0.258 (inactive) | 0.233 (inactive) | 0.547 (inactive) | 0.883 | -0.0622 | -0.139 (inactive) | 0.567 | -3.06 | -5.59 (inactive) | -0.541 (inactive) | -0.42 (inactive)
6 | C=CCC(OC(C)=O)[C@@H]1[C@@H](N(Cc2ccc(-c3cccc(C(F)(F)F)c3)o2)C(=O)c2ccc(C)cc2)c2cc(OCCCO)ccc2N1C(=O)c1ccc2ccccc2c1 (some centres undefined) | 0.472 | 0.656 (inactive) | 0.845 (inactive) | -0.689 (inactive) | -0.124 (inactive) | 0.544 (inactive) | -0.0973 (inactive) | 0.759 (inactive) | 1.37 | -0.0878 | 0.579 (inactive) | 0.0901 | -2.6 | -0.683 (inactive) | -0.793 (inactive) | -0.595 (inactive)
7 | O=C1OCC=C[C@H]2OC34C=CCN(Cc5ccccc5)C(=O)[C@H]3N(CCCCCCO)C(=O)[C@@H]4[C@@H]12 (some centres undefined) | 1.07 | -0.296 (inactive) | 1.59 (inactive) | -1.65 (inactive) | 0.0683 (inactive) | -0.739 (inactive) | 0.693 (inactive) | 0.415 (inactive) | 0.517 | 0.052 | 1.49 (inactive) | 0.295 | -1.16 | -4.53 (inactive) | -0.584 (inactive) | -0.232 (inactive)
8 | Cc1cc(C)cc(N2C(=O)CSC2c2cccc([N+](=O)[O-])c2)c1 (centres undefined) | -0.654 | -0.899 (inactive) | -1.81 (inactive) | -1.39 (inactive) | -0.242 (inactive) | 0.265 (inactive) | 0.837 (inactive) | 0.384 (inactive) | -0.341 | 0.0808 | 0.397 (inactive) | 0.521 | -0.0855 | 0.0457 (inactive) | -0.251 (inactive) | -0.335 (inactive)
9 | CC[C@H]1C2=C3C(CC[C@H]4C(OCc5ccc(F)cc5C(F)(F)F)OC[C@](C)([C@@H]34)N(C(=O)OC(C)(C)C)C2)C(COC)C1COC (some centres undefined) | -0.983 | 0.9 (inactive) | -1.31 (inactive) | -0.0058 (inactive) | -0.126 (inactive) | 0.628 (inactive) | -0.543 (inactive) | 0.0886 (inactive) | -0.932 | -0.0838 | 0.716 (inactive) | -0.379 | 0.133 | -1.11 (inactive) | 0.645 (inactive) | 0.217 (inactive)
